The record followed here is PubChem BioAssay.

Several values for one entry are separate records, joined by “and”; a condition that tells them apart may be missing. Equal entries are not always repeated. The source holds several records for some structures; these can differ, active in one and inactive in another. Activity calls are given as the source filed them.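 How the source made its calls: active means normalized viability below 100% at a tested concentration; inactive means the rest.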

The first test in a line: ovarian cancer cell viability with rucaparib, profiling panel, oncology-focused library, rucaparib conditional (AID 1508598). The settings on record: patient-derived ovarian cancer cells, CellTiter-Glo viability, 144 h; at 0.0781 µM; OCI-P5x cells; without rucaparib; stronger effect = lower value. A general note: ATP-based viability assays read luminescence as a measure of living cells.
The term viability denotes a read-out of living cells in per cent, often relative to untreated cells. Regarding `Cc1ccc(NC(=O)c2ccc(CN3CCN(C)CC3)cc2)cc1Nc1nccc(-c2cccnc2)n1`, the viability was 96.1% (active) and 97.9% (active).

With `O=NN(CCCl)C(=O)NC1CCCCC1`, the viability was 112% (inactive).

With `O=c1c(O)c(-c2ccc(O)c(O)c2)oc2cc(O)cc(O)c12`, the viability is 109% (inactive).

On to `COc1cc2c(N3CCN(C(=O)Nc4ccc(OC(C)C)cc4)CC3)ncnc2cc1OCCCN1CCCCC1`, for which the viability is 94.2% (active).

On to `COC(=O)Nc1nc2ccc(C(=O)c3cccs3)cc2[nH]1`, for which the viability was 35.1% (active).

In the case of `CN(Cc1cnc2nc(N)nc(N)c2n1)c1ccc(C(=O)N[C@@H](CCC(=O)O)C(=O)O)cc1`, the viability was 98.3% (active).

The same test, now with this note: patient-derived ovarian cancer cells, CellTiter-Glo viability, 144 h; at 0.313 µM; OCI-C5x cells; with rucaparib 10 µM; stronger effect = lower value; 100% = cells with rucaparib alone.
With `Cc1ccc(NC(=O)c2ccc(CN3CCN(C)CC3)cc2)cc1Nc1nccc(-c2cccnc2)n1`, the viability was 120% (inactive) and 104% (inactive).

On to `O=NN(CCCl)C(=O)NC1CCCCC1`, for which the viability is 113% (inactive).

In the case of `O=c1c(O)c(-c2ccc(O)c(O)c2)oc2cc(O)cc(O)c12`, the viability was 111% (inactive).

In the case of `COc1cc2c(N3CCN(C(=O)Nc4ccc(OC(C)C)cc4)CC3)ncnc2cc1OCCCN1CCCCC1`, the viability is 119% (inactive).

For the molecule `COC(=O)Nc1nc2ccc(C(=O)c3cccs3)cc2[nH]1`, the viability was 89% (active).

Regarding `CN(Cc1cnc2nc(N)nc(N)c2n1)c1ccc(C(=O)N[C@@H](CCC(=O)O)C(=O)O)cc1`, the viability was 18.2% (active).

The same test, now with this note: patient-derived ovarian cancer cells, CellTiter-Glo viability, 144 h; at 0.313 µM; OCI-C5x cells; without rucaparib; stronger effect = lower value.
For the molecule `Cc1ccc(NC(=O)c2ccc(CN3CCN(C)CC3)cc2)cc1Nc1nccc(-c2cccnc2)n1`, the viability was 110% (inactive) and 103% (inactive).

On to `O=NN(CCCl)C(=O)NC1CCCCC1`, for which the viability was 119% (inactive).

In the case of `O=c1c(O)c(-c2ccc(O)c(O)c2)oc2cc(O)cc(O)c12`, the viability is 127% (inactive).

Consider `COc1cc2c(N3CCN(C(=O)Nc4ccc(OC(C)C)cc4)CC3)ncnc2cc1OCCCN1CCCCC1`, for which the viability is 113% (inactive).

In the case of `COC(=O)Nc1nc2ccc(C(=O)c3cccs3)cc2[nH]1`, the viability was 97.5% (active).

For the molecule `CN(Cc1cnc2nc(N)nc(N)c2n1)c1ccc(C(=O)N[C@@H](CCC(=O)O)C(=O)O)cc1`, the viability is 17.2% (active).

The test is the same for the next values; noted with them: patient-derived ovarian cancer cells, CellTiter-Glo viability, 144 h; at 0.313 µM; OCI-P5x cells; with rucaparib 20 µM; stronger effect = lower value; 100% = cells with rucaparib alone.
Consider `Cc1ccc(NC(=O)c2ccc(CN3CCN(C)CC3)cc2)cc1Nc1nccc(-c2cccnc2)n1`, for which the viability is 100% (inactive) and 103% (inactive).

`O=NN(CCCl)C(=O)NC1CCCCC1`: the viability was 103% (inactive).

Take `O=c1c(O)c(-c2ccc(O)c(O)c2)oc2cc(O)cc(O)c12`: the viability is 101% (inactive).

For the molecule `COc1cc2c(N3CCN(C(=O)Nc4ccc(OC(C)C)cc4)CC3)ncnc2cc1OCCCN1CCCCC1`, the viability was 146% (inactive).

As to `COC(=O)Nc1nc2ccc(C(=O)c3cccs3)cc2[nH]1`, the viability is 77.5% (active).

Regarding `CN(Cc1cnc2nc(N)nc(N)c2n1)c1ccc(C(=O)N[C@@H](CCC(=O)O)C(=O)O)cc1`, the viability was 104% (inactive).

The test is the same for the next values; noted with them: patient-derived ovarian cancer cells, CellTiter-Glo viability, 144 h; at 0.313 µM; OCI-P5x cells; without rucaparib; stronger effect = lower value.
For `Cc1ccc(NC(=O)c2ccc(CN3CCN(C)CC3)cc2)cc1Nc1nccc(-c2cccnc2)n1`, the viability was 96.2% (active) and 101% (inactive).

As for `O=NN(CCCl)C(=O)NC1CCCCC1`, the viability is 119% (inactive).

As to `O=c1c(O)c(-c2ccc(O)c(O)c2)oc2cc(O)cc(O)c12`, the viability was 112% (inactive).

Take `COc1cc2c(N3CCN(C(=O)Nc4ccc(OC(C)C)cc4)CC3)ncnc2cc1OCCCN1CCCCC1`: the viability is 90.4% (active).

For the molecule `COC(=O)Nc1nc2ccc(C(=O)c3cccs3)cc2[nH]1`, the viability is 52.1% (active).

Turning to `CN(Cc1cnc2nc(N)nc(N)c2n1)c1ccc(C(=O)N[C@@H](CCC(=O)O)C(=O)O)cc1`, the viability was 93.3% (active).

Still in this test, the particulars now being: patient-derived ovarian cancer cells, CellTiter-Glo viability, 144 h; at 1.25 µM; OCI-C5x cells; with rucaparib 10 µM; stronger effect = lower value; 100% = cells with rucaparib alone.
Turning to `Cc1ccc(NC(=O)c2ccc(CN3CCN(C)CC3)cc2)cc1Nc1nccc(-c2cccnc2)n1`, the viability was 118% (inactive) and 105% (inactive).

As to `O=NN(CCCl)C(=O)NC1CCCCC1`, the viability is 115% (inactive).

In the case of `O=c1c(O)c(-c2ccc(O)c(O)c2)oc2cc(O)cc(O)c12`, the viability was 111% (inactive).

Turning to `COc1cc2c(N3CCN(C(=O)Nc4ccc(OC(C)C)cc4)CC3)ncnc2cc1OCCCN1CCCCC1`, the viability is 123% (inactive).

In the case of `COC(=O)Nc1nc2ccc(C(=O)c3cccs3)cc2[nH]1`, the viability is 56.8% (active).

Regarding `CN(Cc1cnc2nc(N)nc(N)c2n1)c1ccc(C(=O)N[C@@H](CCC(=O)O)C(=O)O)cc1`, the viability is 17.8% (active).

The test is the same for the next values; noted with them: patient-derived ovarian cancer cells, CellTiter-Glo viability, 144 h; at 1.25 µM; OCI-C5x cells; without rucaparib; stronger effect = lower value.
Regarding `Cc1ccc(NC(=O)c2ccc(CN3CCN(C)CC3)cc2)cc1Nc1nccc(-c2cccnc2)n1`, the viability is 115% (inactive) and 106% (inactive).

For the molecule `O=NN(CCCl)C(=O)NC1CCCCC1`, the viability was 125% (inactive).

With `O=c1c(O)c(-c2ccc(O)c(O)c2)oc2cc(O)cc(O)c12`, the viability is 125% (inactive).

For `COc1cc2c(N3CCN(C(=O)Nc4ccc(OC(C)C)cc4)CC3)ncnc2cc1OCCCN1CCCCC1`, the viability was 117% (inactive).

`COC(=O)Nc1nc2ccc(C(=O)c3cccs3)cc2[nH]1`: the viability is 60.1% (active).

For `CN(Cc1cnc2nc(N)nc(N)c2n1)c1ccc(C(=O)N[C@@H](CCC(=O)O)C(=O)O)cc1`, the viability is 16.5% (active).
